From PubChem BioAssay (EPA / NIEHS)
Results filed as inconclusive are left out. Activity calls are given as the source filed them. The calls were made as follows: active = hit-call score of the fitted dose curve at least 0.9, where 1 is the maximum; inconclusive = response in the unintended direction; inactive = score below 0.9.

Each compound was assayed on Broad substrate specificity ATP-binding cassette transporter ABCG2 (Homo sapiens) (UniProt Q9UNQ0) (assay: CLD_ABCG2_24hr: CellzDirect (CLD) Gene Expression Assay for ABC Transporter (ABCG2) at 24 hours (AID 2283685)).
Sequence of Broad substrate specificity ATP-binding cassette transporter ABCG2 (Homo sapiens) (Q9UNQ0 whole entry, looked up): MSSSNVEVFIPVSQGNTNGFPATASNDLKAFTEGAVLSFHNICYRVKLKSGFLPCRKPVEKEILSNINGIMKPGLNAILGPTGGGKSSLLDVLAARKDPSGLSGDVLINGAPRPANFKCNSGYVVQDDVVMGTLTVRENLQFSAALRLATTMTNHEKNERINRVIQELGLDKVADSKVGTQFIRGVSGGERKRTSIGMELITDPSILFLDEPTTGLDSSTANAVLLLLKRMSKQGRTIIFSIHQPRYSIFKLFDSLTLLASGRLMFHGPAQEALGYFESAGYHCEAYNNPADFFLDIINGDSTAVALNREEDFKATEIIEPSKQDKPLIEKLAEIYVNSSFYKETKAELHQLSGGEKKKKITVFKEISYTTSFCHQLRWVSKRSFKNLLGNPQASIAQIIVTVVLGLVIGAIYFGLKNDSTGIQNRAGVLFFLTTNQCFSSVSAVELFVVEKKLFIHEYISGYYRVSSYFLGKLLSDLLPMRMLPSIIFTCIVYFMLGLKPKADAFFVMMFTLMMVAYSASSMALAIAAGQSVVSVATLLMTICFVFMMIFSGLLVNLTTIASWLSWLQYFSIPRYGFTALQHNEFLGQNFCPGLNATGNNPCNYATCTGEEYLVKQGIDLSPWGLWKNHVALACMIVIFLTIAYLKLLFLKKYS
Description: CLD_24hr is a cell-based, multiplexed-readout assay that uses hepatocyte, a human liver primary cell, with measurements taken at 24 hours after chemical dosing in a 96-well plate.CLD_ABCG2_24hr is one of 16 assay component(s) measured or calculated from the CLD_24hr assay. It is designed to make measurements of mRNA induction, a form of inducible reporter, as detected with chemiluminescence signals by Quantitative Nuclease Protection Assay (qNPA) technology.Data from the assay component CLD_ABCG2_24hr was analyzed at the endpoint, CLD_ABCG2_24hr, in the positive analysis fitting direction relative to DMSO as the negative control and baseline of activity. Using a type of inducible reporter, gain-of-signal activity can be used to understand changes in the reporter gene as they relate to the gene ABCG2. Furthermore, this assay endpoint can be referred to as a primary readout. To generalize the intended target to other relatable targets, this assay endpoint is annotated to the transporter intended target family, where subfamily is ABC transporter.
Human hepatocyte cultures were treated daily for two consecutive days with fresh dosing solutions containing appropriate concentrations of the 320 ToxCast chemicals (chemical identities were blinded to CellzDirect and other ToxCast collaborators), vehicle control (0.2% DMSO), and positive control inducers as summarized in Table 1. Due to the large number of treatment groups and chemicals examined, the ToxCast chemicals were divided into two groups (spanning two independent cultures of hepatocytes from separate donor preparations (Hu778: ToxCast plates 1 and 2; Hu776: ToxCast plates 3 and 4). Each preparation of human hepatocyte cultures was treated with respective vehicle control, medium only control, set of six positive controls/reference chemicals for the five hepatic receptor pathways, and a subset of eight of the ToxCast chemicals (indoxacarb, pyrithiobac-sodium, norflurazon, cyhalofop-butyl, methomyl, thiram, acetochlor, and propiconazole). These replicate data, coupled with internal replicates designed within the blinded ToxCast chemical library, provided additional data to evaluate interindividual differences between hepatocyte preparations and their potential impact on chemical profiles.Cell morphology and integrity were evaluated using phase-contrast microscopy as an indicator of hepatocyte cell health (Tyson & Green, 1987). Cultures for each treatment group (i.e., media, vehicle [0.2% DMSO], positive control inducers [multiple concentrations], and the ToxCast chemicals [multiple concentrations]) were observed and cell morphology was assessed relative to vehicle control cultures at each harvest time point (0, 6, 24, or 48 h). […] Images were evaluated at the conclusion of the study to assess changes in cell integrity and account for the effects of chemical exposure on uncharacteristic changes in concentration-dependent gene expression profiles. The results from these determinations of apparent cytotoxicity were annotated (yes/no) alongside the corresponding qNPA data for reference.At the conclusion of each treatment period, hepatocyte cultures (96-well) were washed with 1 volume of HBSS, lysed by addition of 25 ul ArrayPlate lysis buffer (HTG, Tucson, AZ), and 70 ul/well of Denaturation Oil, denatured by incubation at 95C for 10 min, and frozen at approximately -70C until analysis by nuclease protection assay (qNPA) (Roberts et al., 2007). For qNPA analysis, cell lysates were thawed at 50C for approximately 30 min, qNPA probes were added, and samples were incubated at 95C for 10 min to begin the detection process by denaturing the target RNA, dissociating the duplexes and secondary structure hybridization. At the conclusion of the hybridization period, S1 nuclease reagent was added to each sample to digest all nonprotected nucleotides at 50C for 60-90 min. […]

| Compound | outcome | AC50 |
| --- | --- | --- |
| CCN(CC)C(=O)SCc1ccc(Cl)cc1 | inactive |  |
| CN1CSC(=S)N(C)C1 | inactive |  |
| CCCN(CCOc1c(Cl)cc(Cl)cc1Cl)C(=O)n1ccnc1 | inactive |  |
| O=[N+]([O-])c1c(Cl)c(Cl)c(Cl)c(Cl)c1Cl | inactive |  |
| CCOCN(C(=O)CCl)c1c(C)cccc1CC | inactive |  |
| CC(C)(C)C(O)C(Oc1ccc(Cl)cc1)n1cncn1 (centres undefined) | inactive |  |
| N#Cc1c(Cl)c(Cl)c(Cl)c(C#N)c1Cl | inactive |  |
| COC(=O)c1ccccc1S(=O)(=O)NC(=O)N(C)c1nc(C)nc(OC)n1 | inactive |  |
| CCOC1Oc2ccc(OS(C)(=O)=O)cc2C1(C)C (centres undefined) | inactive |  |
| C[C@H]1[C@H](c2ccc(Cl)cc2)SC(=O)N1C(=O)NC1CCCCC1 | inactive |  |
| CC[C@H](C)[C@H]1O[C@]2(C=C[C@@H]1C)C[C@@H]1C[C@@H](C/C=C(\C)[C@@H](O[C@H]3C[C@H](OC)[C@@H](O[C@H]4C[C@H](OC)[C@@H](O)[C@H](C)O4)[C@H](C)O3)[C@@H](C)/C=C/C=C3\CO[C@@H]4[C@H](O)C(C)=C[C@@H](C(=O)O1)[C@]34O)O2 (tested in a mixture with another compound) |  | 4.64 µM (active) |
| CCS(=O)(=O)c1cccnc1S(=O)(=O)NC(=O)Nc1nc(OC)cc(OC)n1 | inactive |  |
| Clc1ccccc1-c1nnc(-c2ccccc2Cl)nn1 | inactive |  |
| COc1nn(CSP(=S)(OC)OC)c(=O)s1 | inactive |  |
| CCOc1nc(NC)nc(NC(=O)NS(=O)(=O)c2ccccc2C(=O)OC)n1 | inactive |  |
| CNC(=O)Oc1ccccc1OC(C)C | inactive |  |
| O=S1OCC2C(CO1)C1(Cl)C(Cl)=C(Cl)C2(Cl)C1(Cl)Cl (centres undefined) | inactive |  |
| COC(=O)c1ccccc1S(=O)(=O)NC(=O)Nc1nc(C)nc(OC)n1 | inactive |  |
| COP(=S)(OC)Oc1ccc([N+](=O)[O-])cc1 | inactive |  |
| COc1cc(OC)nc(NC(=O)NS(=O)(=O)c2cc(NC=O)ccc2C(=O)N(C)C)n1 | inactive |  |

| Compound | outcome | AC50 |
| --- | --- | --- |
| [2H]C1([2H])[n+]2ccccc2-c2cccc[n+]2C1([2H])[2H] | inactive |  |
| O=[N+]([O-])/N=C1\NCCN1Cc1ccc(Cl)nc1 | inactive |  |
| O=C(NC(=O)c1c(F)cccc1F)Nc1ccc(OC(F)(F)C(F)OC(F)(F)F)c(Cl)c1 (centres undefined) | inactive |  |
| CC(C)OC(=O)Nc1cccc(Cl)c1 | inactive |  |
| CC(C)(C)C(O)/C(=C\c1ccc(Cl)cc1Cl)n1cncn1 (centres undefined) | inactive |  |
| COP(=O)(OC)OC=C(Cl)Cl | inactive |  |
| ClC1C(Cl)C(Cl)C(Cl)C(Cl)C1Cl (centres undefined) | inactive |  |
| CCCN(CCC)c1c([N+](=O)[O-])cc(C(F)(F)F)cc1[N+](=O)[O-] | inactive |  |
| N#CN | inactive |  |
| C#CCN1C(=O)COc2cc(F)c(N3C(=O)C4=C(CCCC4)C3=O)cc21 | inactive |  |
| Cc1cc(C)nc(NC(=O)NS(=O)(=O)c2ccccc2C(=O)OC2COC2)n1 | inactive |  |
| O=C(O)COc1ccc(Cl)cc1Cl | inactive |  |
| O=C1c2ccccc2C(=O)N1SC(Cl)(Cl)Cl | inactive |  |
| OCCOc1ccccc1 | inactive |  |
| CC(C)N(C(=O)COc1nnc(C(F)(F)F)s1)c1ccc(F)cc1 | inactive |  |
| CCC(C)(C)C(=O)OC1=C(c2ccc(Cl)cc2Cl)C(=O)OC12CCCCC2 | inactive |  |
| O=C(O)CCCOc1ccc(Cl)cc1Cl | inactive |  |
| O=C(O)C(F)(F)C(F)(F)C(F)(F)C(F)(F)C(F)(F)C(F)(F)C(F)(F)F | inactive |  |
| O=S(=O)(O)C(F)(F)C(F)(F)C(F)(F)C(F)(F)C(F)(F)C(F)(F)C(F)(F)C(F)(F)F | inactive |  |
